# SmPrx2 inh = Schistosoma mansoni Prx2 inhibition; AID 448; actives 0.07% (n = 65,000); Potency, µM; S. mansoni Prx2 activity coupled to TGR/GSH (TGR is thioredoxin glutathione reductase), NADPH fluorescence loss, qHTS
#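 Prx2 inhibition was measured as reduced NADPH consumption when electrons flowed from NADPH through TGR and glutathione to Prx2 and H2O2. Plates were read kinetically over 8 min; enzyme reagents were held at 4 deg C during dispensing.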
# LT uptake inh = inhibitors of anthrax lethal toxin internalization. Potency, µM (doses to about 40 µM), hits mostly inhibitors. Cells, anthrax lethal toxin internalization, FRET ratio (460/530). AID 912. actives 0.67% (n = 70,000); note: nearly all actives have a fitted effect of over 50% in size
# AmpC inh no det = inhibitors of E. coli AmpC beta-lactamase without detergent; P00811; AmpC nitrocefin hydrolysis, absorbance 480 nm, no detergent; Potency, µM (highest dose often 28.7 µM); actives 1.8% (n = 71,000)
# Target sequence (P00811 whole entry, looked up): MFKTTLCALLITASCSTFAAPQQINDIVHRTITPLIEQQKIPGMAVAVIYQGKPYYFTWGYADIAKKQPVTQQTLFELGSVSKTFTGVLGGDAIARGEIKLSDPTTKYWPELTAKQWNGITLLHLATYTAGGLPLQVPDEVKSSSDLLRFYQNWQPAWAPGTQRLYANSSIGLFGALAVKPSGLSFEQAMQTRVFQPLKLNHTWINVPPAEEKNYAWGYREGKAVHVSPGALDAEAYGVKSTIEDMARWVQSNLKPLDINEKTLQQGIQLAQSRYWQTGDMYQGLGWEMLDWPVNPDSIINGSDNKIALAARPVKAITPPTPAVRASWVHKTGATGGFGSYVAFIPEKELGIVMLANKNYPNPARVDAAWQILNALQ
#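 AmpC in 20 mM phosphate buffer pH 7.0 was preincubated 15 min at room temperature with compounds. Nitrocefin (800 uM stock) was then added and hydrolysis followed at 480 nm every 20 s for 4 min.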
# AmpC det inh = AmpC beta-lactamase inhibition, detergent assay; actives 0.09% (n = 71,000); Potency, µM (doses to about 28.7 µM); purified AmpC, nitrocefin hydrolysis with detergent; P00811; active = well fitted curve in the direction sought with a large enough effect; inconclusive = small, poorly fitted or top-dose-only effect
#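 E. coli AmpC (5.3 nM) in 20 mM phosphate pH 7.0 with 0.01% Triton X-100, preincubated 15 min RT with compound; nitrocefin (2 uL of 800 uM stock) hydrolysis followed by 480 nm absorbance every 20 s over 4 min.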
# A number is an active result; n = inactive; u = inconclusive; x = no result given; [ ] = dose if it differs, or a comment. Rows were chosen to be rich in hits. Some 2.4% of all compounds tested hit in one or more screens of this group. Unless noted, calls come from the whole dose curve.
SMILES,SmPrx2 inh,LT uptake inh,AmpC inh no det,AmpC det inh
CC(=O)NCCn1c(SCC#N)nc2ccccc2c1=O,n,u,n,n
CC1=C(C(=O)OC(C)C)C(c2ccncc2)n2ncnc2N1 (stereo not drawn),n,u,n,n
CCCn1c(C)c(C(=O)c2ccc3ccccc3c2)c2ccccc21,n,12.6µM,n,n
CCOC(=O)N1CCN(S(=O)(=O)c2ccc3c(c2)oc(=O)n3C)CC1,n,x,n,n
COc1ccc(CCNc2oc(COc3ccccc3Cl)nc2C#N)cc1OC,n,16µM,n,n
CC(C)Cc1cc(C(=O)Nc2ccc(F)cc2F)no1,n,n,3.98µM[single pt active],n
Cc1oc(-c2ccc(Cl)cc2)nc1CN1CCC(C(=O)NCCCN2CCCC2=O)CC1,n,n,n,n
CCN1C[C@@]2(COC(=O)c3ccccc3N3C(=O)C[C@H](C)C3=O)CC[C@H](OC)[C@@]34[C@@H]5CC6[C@@H](OC)C[C@@](O)([C@H]5[C@H]6OC)C(O)([C@@H]13)[C@@H](OC)[C@H]24,n,u,n,n
CCOC(=O)/C(C(C)=O)=C1\OC(=O)c2ccccc21,n,n,12.6µM,7.94µM
CN(c1ccccc1)S(=O)(=O)c1ccc(C(=O)Nc2nnc(-c3ccc(F)cc3)o2)cc1,n,n,10µM,n
Oc1ccc2c3c1O[C@@H]1[C@@H](O)CC[C@]4(O)[C@H](C2)N(CC2CCC2)CC[C@@]314,n,n,n,n
CC1C(c2ccccc2)N(C)CCC12NC(=O)NC2=O (stereo not drawn),n,n,n,n
Cn1nc(CC(=O)NC2CCCCCC2)c2ccccc2c1=O,n,u,3.2µM[single pt active],n
Cn1cccc1C(=O)N1CCC2(CCCN(c3ccccn3)C2)CC1,n,u,n,n
CCOc1ccc(OCC)c(NC(=O)C2COc3ccccc3O2)c1 (stereo not drawn),n,n,n,n
CC1=C(C(=O)OC(C)C)C(c2ccccn2)n2ncnc2N1 (stereo not drawn),n,n,4µM[single pt active],n
N#Cc1nc(-c2ccccc2F)oc1NC1CCCCC1,n,u,4µM[single pt active],n
COc1cccc(Cn2nnc(C(=O)NCc3ccccc3Cl)c2N)c1,x,u,4µM[single pt active],n
CC1CC(C)CN(C(=O)C(NS(=O)(=O)c2ccc3c(c2)oc(=O)n3C)C(C)C)C1 (stereo not drawn),n,n,3.98µM[single pt active],n
Cc1ccc(OCC(=O)Nc2ccc(S(=O)(=O)Nc3onc(C)c3C)cc2)cc1,n,n,n,n
COc1ccc(NC(=O)CCCC2=NS(=O)(=O)c3ccccc3N2)cc1,n,n,3.98µM[single pt active],n
COc1ccc2nc(NC(=O)C3CCN(S(=O)(=O)c4cccc5nsnc45)CC3)sc2c1,n,13µM,n,n
O=C(CCCOc1ccccc1)Nc1nnc(C2CCCO2)s1 (stereo not drawn),n,n,10µM[single pt active],n
COc1cc(SC)ccc1C(=O)Nc1ccc2c(c1)OCCO2,n,10µM,n,n
O=C(c1ccncc1)N1CCC2(CC1)CN(c1ccccn1)C2,n,n,n,n
SMILES,SmPrx2 inh,LT uptake inh,AmpC inh no det,AmpC det inh
Cc1ccc(-n2c(=O)c3sccc3n(CC(=O)NCc3ccco3)c2=O)cc1,n,n,n,n
CCOc1ccc(C2CC(c3ccccc3C)n3nc(N)nc3N2)cc1 (stereo not drawn),n,n,n,n
CCOC(=O)C(C(=O)OCC)c1cc(Br)c2noc3c2c1C(=O)c1ccccc1-3,0.53,u,n,n
COc1ccc(-n2c(Cc3cc(=O)[nH]c(=O)[nH]3)nnc2SCC(=O)N2CCC(C)CC2)cc1,n,n,3.98µM[single pt active],n
Cc1ccc(N(Cc2ccccc2)Cc2ccccc2)cc1,n,n[8 µM],n[5.75 µM],n[5.75 µM]
CCS(=O)(=O)Nc1ccc2c(c1)N(C(C)=O)c1ccccc1CC2,n,u,n,n
CC(C)CC(NS(=O)(=O)c1ccc2c(c1)oc(=O)n2C)C(=O)NC1CCCc2ccccc21 (stereo not drawn),n,n,3.98µM[single pt active],n
CC1=C(C(=O)OC(C)C)C(c2cccnc2)n2ncnc2N1 (stereo not drawn),n,n,4µM[single pt active],n
CCN1CCN(CCCNC(=O)c2cc3cc4ccc(OC)cc4nc3o2)CC1,n,u,n,n
CCCC(=O)n1nc(-c2ccco2)nc1SCc1ccccc1,n,n,10µM,n
Oc1c(CN2CCc3ccccc3C2)cc(Cl)c2cccnc12,n,u,2.5µM[single pt active],n
COCc1nnc(NS(=O)(=O)c2ccc(C)cc2)s1,n,n,n,n
O=C(c1csnn1)N1CCC[C@@]2(CCN(C(c3ccccc3)c3ccccc3)C2)C1,n,u,n,n
COc1cccc(-c2cncnc2NCc2ccccc2)c1,n,u,12.6µM,10µM
Oc1ccc(Cl)cc1Cc1ccccc1,x,u,n,n
CCN(CC)c1ccc(NC(=O)CSc2nc3ccccc3c(=O)[nH]2)cc1,n,n,10µM[single pt active],n
Cn1nc(-c2ccc(Cl)cc2)c2cc(C(=O)N3CCN(c4ccccn4)CC3)sc21,n,u,3.98µM[single pt active],n
COc1cccc(-n2c(Cc3cc(=O)[nH]c(=O)[nH]3)nnc2SCC(=O)N2CCCC2)c1,n,n,n,n
CCC1=C(C[C@H]2NCCc3cc(OC)c(OC)cc32)C[C@H]2c3ccccc3CCN2C1,n,n[8 µM],n[5.75 µM],n[5.75 µM]
O=C(NCCC1=CCCCC1)C1CCCN(S(=O)(=O)c2cccc3cccnc23)C1 (stereo not drawn),n,n,n,n
COc1ccc2[nH]cc(CCNc3ccnc(-c4ccoc4)n3)c2c1,n,u,n,n
COc1cccc(-c2ccc3ncnc(Nc4ccccc4)c3c2)c1,n,u,n,n
C/C(N)=C(/C#N)C(=O)CSc1nnc(COc2ccccc2Cl)o1,n,n,n,n
Cn1c(=O)cnc2cnc(Oc3ccccc3)nc21,n,n,n,n
O=C(/C=C\c1ccc(O)c(O)c1)OCCc1ccccc1,n,u,n,n
SMILES,SmPrx2 inh,LT uptake inh,AmpC inh no det,AmpC det inh
CC1CCC(C(C)C)C(OC(=O)COC(=O)c2ccc(=O)[nH]c2)C1 (stereo not drawn),n,12.6µM,n,n
C[C@H](O)[C@H](O)[C@@H](O)c1cnc2nc(N)[nH]c(=O)c2n1,n,u,n,n
Cc1nccc2c1[nH]c1ccccc12,n,u,n,n
O=C(O)c1ccc(C2SCC(=O)N2Cc2ccccc2)cc1 (stereo not drawn),n,n,n,n
C=C1C(=O)O[C@H]2C[C@@]3(C)CCCC(=C)[C@@H]3C[C@H]12,n,u,n,n
Cn1cccc1C(=O)NC(=O)COC(=O)c1ccccc1Sc1ccccc1C#N,n,u,3.98µM,n
CN1CCN(c2ncnc3ccc(-c4cccc(C#N)c4)cc23)CC1,x,n,n,n
CC1C(=O)CC(c2ccccc2)N(C)C1c1ccccc1 (stereo not drawn),n,u,3.98µM[single pt active],n
Cc1cccc(OCC(=O)NCc2ccncc2)c1C,n,n,3.2µM[single pt active],n
O=C(Nc1ccccc1)C1=C(O)CC(c2ccoc2)CC1=Nc1ccccc1 (stereo not drawn),x,u,n,n
C=CC(=O)OCCCCCCOC(=O)C=C,x,n,n,n
CN1CCN(c2ncnc3ccc(-c4ccccc4C(F)(F)F)cc23)CC1,n,13µM,n,n
CCCNC(=O)c1noc2c1CCc1ccccc1-2,n,n,3.16µM[single pt active],n
O=C1Nc2ccccc2SC(c2ccccc2)C1O (stereo not drawn),n,n,13µM[single pt active],n
